# Measurements published in paper PMC7862700, “An all-to-all approach to the identification of sequence-specific readers for epigenetic DNA modifications on cytosine”.
# Tests used:
# Test in all cases: DAPPL (digital affinity profiling via proximity ligation, sequencing); 10 mM Tris-HCl pH 7.5, 50 mM NaCl, 1 mM DTT, 4% glycerol, room temperature, 30 min; GST-TFs on glutathione beads, 16-mer random dsDNA library, 0.1% formaldehyde crosslink after washing; high values mean tight binding
# [1] = molecular target: T1, FLI1 (Homo sapiens, UniProt Q01543 1-452); conditions: protein: recombinant; tags: N-terminal GST; dsDNA, one strand shown
# T1 sequence: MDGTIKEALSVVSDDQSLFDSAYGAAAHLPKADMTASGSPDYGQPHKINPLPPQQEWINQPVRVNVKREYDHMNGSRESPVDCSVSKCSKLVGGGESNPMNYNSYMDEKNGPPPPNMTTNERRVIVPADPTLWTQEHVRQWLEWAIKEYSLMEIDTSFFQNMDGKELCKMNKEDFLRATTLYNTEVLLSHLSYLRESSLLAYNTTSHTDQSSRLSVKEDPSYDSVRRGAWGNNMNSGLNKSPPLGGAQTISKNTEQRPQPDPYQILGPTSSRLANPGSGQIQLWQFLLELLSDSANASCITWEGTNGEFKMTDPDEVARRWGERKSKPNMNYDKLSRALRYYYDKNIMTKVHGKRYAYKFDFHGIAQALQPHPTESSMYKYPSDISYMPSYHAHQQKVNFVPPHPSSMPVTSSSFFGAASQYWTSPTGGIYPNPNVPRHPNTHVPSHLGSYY
# Method in brief: (§1)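 In yeast, human transcription factors were expressed with a GST fusion, then pulled down on glutathione beads and given DNA barcodes. Pooled with a tag-only sample, they were exposed to 200 nmole of a 16-mer random double-stranded DNA library (Tris/NaCl/DTT/glycerol buffer, room temperature, 30 min), washed, crosslinked with 0.1% formaldehyde, proximity-ligated using BsaI/T4 ligase for 1 h at 37 °C, PCR-amplified and read on an Illumina NextSeq500. Each hexamer's frequency of reads for a factor, divided by the matching frequency for the tag-only sample, gives the binding signal.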
# [2] = molecular target: T2, ELK1 (Homo sapiens, UniProt P19419 1-428); conditions: protein: recombinant; tags: N-terminal GST; dsDNA, one strand shown
# T2 sequence: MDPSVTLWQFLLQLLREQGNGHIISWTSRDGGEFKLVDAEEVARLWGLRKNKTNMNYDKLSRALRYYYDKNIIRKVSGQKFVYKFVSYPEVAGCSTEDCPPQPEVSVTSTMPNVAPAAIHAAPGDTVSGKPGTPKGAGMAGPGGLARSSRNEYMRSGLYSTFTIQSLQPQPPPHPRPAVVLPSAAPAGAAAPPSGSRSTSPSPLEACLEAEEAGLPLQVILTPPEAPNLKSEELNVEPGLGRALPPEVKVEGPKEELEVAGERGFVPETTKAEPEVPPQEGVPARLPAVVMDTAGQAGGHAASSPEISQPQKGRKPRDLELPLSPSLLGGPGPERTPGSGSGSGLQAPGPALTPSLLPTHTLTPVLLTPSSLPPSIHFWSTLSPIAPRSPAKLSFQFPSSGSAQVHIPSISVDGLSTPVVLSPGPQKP
# Method in brief: as §1
# [3] = molecular target: T3, GABPA (Homo sapiens, UniProt Q06546 1-454); conditions: protein: recombinant; tags: N-terminal GST; dsDNA, one strand shown
# T3 sequence: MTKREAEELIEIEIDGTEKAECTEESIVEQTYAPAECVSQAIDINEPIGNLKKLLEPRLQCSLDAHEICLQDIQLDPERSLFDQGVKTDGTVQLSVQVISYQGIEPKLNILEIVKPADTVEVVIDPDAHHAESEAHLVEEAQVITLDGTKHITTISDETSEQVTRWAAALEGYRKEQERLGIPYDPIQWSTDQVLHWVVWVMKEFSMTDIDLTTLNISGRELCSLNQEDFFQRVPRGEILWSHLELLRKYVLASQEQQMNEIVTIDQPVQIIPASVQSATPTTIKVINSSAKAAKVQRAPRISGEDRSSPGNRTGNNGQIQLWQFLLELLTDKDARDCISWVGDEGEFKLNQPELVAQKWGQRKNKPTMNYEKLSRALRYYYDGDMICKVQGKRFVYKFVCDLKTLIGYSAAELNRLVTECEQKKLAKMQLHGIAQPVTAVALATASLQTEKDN
# Method in brief: as §1
# [4] = molecular target: T4, ERG (Homo sapiens, UniProt P11308 1-479); conditions: protein: recombinant; tags: N-terminal GST; dsDNA, one strand shown
# T4 sequence: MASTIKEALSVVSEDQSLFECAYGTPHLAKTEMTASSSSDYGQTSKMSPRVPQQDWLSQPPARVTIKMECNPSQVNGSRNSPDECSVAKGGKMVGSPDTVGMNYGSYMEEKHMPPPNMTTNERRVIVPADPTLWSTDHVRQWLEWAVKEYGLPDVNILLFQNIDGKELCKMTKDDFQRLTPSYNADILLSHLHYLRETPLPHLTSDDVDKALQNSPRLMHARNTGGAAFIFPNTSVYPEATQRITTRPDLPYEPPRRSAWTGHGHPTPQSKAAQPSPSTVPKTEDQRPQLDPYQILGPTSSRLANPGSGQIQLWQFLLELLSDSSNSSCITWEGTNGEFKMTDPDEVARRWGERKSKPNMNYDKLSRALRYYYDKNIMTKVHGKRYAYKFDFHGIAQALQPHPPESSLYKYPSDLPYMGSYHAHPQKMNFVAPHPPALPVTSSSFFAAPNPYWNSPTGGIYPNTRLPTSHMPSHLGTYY
# Method in brief: as §1
# [5] = molecular target: ELF1 (Homo sapiens, UniProt P32519 1-619); conditions: protein: recombinant; tags: N-terminal GST; dsDNA, one strand shown
# Method in brief: as §1
# [6] = molecular target: T5, EHF (Homo sapiens, UniProt Q9NZC4 1-300); conditions: protein: recombinant; tags: N-terminal GST; dsDNA, one strand shown
# T5 sequence: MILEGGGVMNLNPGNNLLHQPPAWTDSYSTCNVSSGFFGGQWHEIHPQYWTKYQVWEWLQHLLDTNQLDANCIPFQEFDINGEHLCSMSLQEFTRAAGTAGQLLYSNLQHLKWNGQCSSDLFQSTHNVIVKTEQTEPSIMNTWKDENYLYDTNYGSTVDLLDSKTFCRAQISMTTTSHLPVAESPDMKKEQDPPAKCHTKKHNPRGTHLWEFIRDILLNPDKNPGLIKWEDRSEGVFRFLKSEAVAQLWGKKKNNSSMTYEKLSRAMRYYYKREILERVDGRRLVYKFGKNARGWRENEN
# Method in brief: as §1
# [7] = molecular target: SPI1 (Homo sapiens, UniProt P17947 1-270); conditions: protein: recombinant; tags: N-terminal GST; dsDNA, one strand shown
# Method in brief: as §1
# [8] = molecular target: SPIB (Homo sapiens, UniProt Q01892 1-262); conditions: protein: recombinant; tags: N-terminal GST; dsDNA, one strand shown
# Method in brief: as §1
# [9] = molecular target: T6, ELK3 (Homo sapiens, UniProt P41970 1-407); conditions: protein: recombinant; tags: N-terminal GST; dsDNA, one strand shown
# T6 sequence: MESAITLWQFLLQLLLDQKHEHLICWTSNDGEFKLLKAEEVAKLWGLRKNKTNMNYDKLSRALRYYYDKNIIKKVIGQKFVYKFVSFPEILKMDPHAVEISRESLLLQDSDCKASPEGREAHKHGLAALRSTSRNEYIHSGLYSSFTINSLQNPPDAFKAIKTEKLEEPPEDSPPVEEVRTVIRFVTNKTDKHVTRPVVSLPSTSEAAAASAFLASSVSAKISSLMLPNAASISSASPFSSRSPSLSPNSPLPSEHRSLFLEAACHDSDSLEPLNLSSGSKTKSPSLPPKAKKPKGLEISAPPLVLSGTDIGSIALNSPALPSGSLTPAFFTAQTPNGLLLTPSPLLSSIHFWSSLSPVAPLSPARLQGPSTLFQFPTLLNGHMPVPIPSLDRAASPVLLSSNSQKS
# Method in brief: as §1
# [10] = molecular target: T7, FEV (Homo sapiens, UniProt Q99581 1-238); conditions: protein: recombinant; tags: N-terminal GST; dsDNA, one strand shown
# T7 sequence: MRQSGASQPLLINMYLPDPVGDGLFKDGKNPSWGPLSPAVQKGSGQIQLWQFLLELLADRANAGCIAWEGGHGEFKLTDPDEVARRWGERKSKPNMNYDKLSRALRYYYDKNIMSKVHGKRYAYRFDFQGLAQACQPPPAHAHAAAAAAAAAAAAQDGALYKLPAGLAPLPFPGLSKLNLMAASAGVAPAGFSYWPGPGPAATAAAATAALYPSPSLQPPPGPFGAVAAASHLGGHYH
# Method in brief: as §1
# [11] = molecular target: ETV5 (Homo sapiens, UniProt P41161 1-510); conditions: protein: recombinant; tags: N-terminal GST; dsDNA, one strand shown
# Method in brief: as §1
# [12] = molecular target: HSF1 (Homo sapiens, UniProt Q00613 1-529); conditions: protein: recombinant; tags: N-terminal GST; chain copies: 3; dsDNA, one strand shown
# Method in brief: as §1
# [13] = molecular target: T8, SPIC (Homo sapiens, UniProt Q8N5J4 1-248); conditions: protein: recombinant; tags: N-terminal GST; dsDNA, one strand shown
# T8 sequence: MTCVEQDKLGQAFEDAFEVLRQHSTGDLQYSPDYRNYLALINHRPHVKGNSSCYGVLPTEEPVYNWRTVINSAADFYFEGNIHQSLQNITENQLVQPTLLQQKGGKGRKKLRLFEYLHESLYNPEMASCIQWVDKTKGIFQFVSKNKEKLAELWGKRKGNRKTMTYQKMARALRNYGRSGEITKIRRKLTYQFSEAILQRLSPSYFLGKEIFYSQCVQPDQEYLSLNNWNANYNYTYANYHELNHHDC
# Method in brief: as §1
# [14] = molecular target: ELF4 (Homo sapiens, UniProt Q99607 1-663); conditions: protein: recombinant; tags: N-terminal GST; dsDNA, one strand shown
# Method in brief: as §1
# [15] = molecular target: T9, ELK4 (Homo sapiens, UniProt P28324-2 1-405); conditions: protein: recombinant; tags: N-terminal GST; dsDNA, one strand shown
# T9 sequence: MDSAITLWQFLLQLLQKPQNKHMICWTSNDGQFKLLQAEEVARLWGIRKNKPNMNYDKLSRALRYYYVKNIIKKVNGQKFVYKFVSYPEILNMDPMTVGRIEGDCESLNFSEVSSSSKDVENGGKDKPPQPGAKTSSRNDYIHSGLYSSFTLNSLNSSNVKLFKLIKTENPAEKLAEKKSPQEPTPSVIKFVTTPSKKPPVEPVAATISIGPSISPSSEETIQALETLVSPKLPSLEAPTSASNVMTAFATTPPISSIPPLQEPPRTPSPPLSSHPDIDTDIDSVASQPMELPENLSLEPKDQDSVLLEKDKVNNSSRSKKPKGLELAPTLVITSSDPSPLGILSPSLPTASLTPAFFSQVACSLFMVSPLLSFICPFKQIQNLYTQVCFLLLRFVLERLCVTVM
# Method in brief: as §1
# [16] = molecular target: T10, ETV2 (Homo sapiens, UniProt O00321 1-342); conditions: protein: recombinant; tags: N-terminal GST; dsDNA, one strand shown
# T10 sequence: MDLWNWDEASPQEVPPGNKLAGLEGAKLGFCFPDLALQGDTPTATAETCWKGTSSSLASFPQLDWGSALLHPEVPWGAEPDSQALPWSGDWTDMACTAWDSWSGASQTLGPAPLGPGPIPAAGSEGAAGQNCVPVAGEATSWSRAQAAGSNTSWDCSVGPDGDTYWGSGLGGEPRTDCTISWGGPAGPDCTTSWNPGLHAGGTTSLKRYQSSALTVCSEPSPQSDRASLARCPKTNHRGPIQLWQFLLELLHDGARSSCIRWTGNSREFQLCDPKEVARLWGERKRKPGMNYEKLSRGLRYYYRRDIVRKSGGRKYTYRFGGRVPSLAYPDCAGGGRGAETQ
# Method in brief: as §1
# [17] = molecular target: T11, ELF3 (Homo sapiens, UniProt P78545 1-371); conditions: protein: recombinant; tags: N-terminal GST; dsDNA, one strand shown
# T11 sequence: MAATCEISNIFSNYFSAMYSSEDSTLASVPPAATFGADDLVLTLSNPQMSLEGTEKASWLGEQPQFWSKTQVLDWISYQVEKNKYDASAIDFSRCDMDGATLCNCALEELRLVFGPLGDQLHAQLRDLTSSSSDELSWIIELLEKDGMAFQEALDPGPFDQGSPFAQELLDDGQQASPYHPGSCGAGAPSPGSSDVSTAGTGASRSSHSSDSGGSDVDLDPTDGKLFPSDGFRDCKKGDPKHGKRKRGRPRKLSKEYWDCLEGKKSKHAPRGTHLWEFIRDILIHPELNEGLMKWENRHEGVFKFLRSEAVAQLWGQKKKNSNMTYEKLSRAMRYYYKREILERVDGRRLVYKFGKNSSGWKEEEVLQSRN
# Method in brief: as §1
# [18] = molecular target: CRX (Homo sapiens, UniProt O43186 1-299); conditions: protein: recombinant; tags: N-terminal GST; dsDNA, one strand shown
# Method in brief: as §1
# [19] = molecular target: ETV1 (Homo sapiens, UniProt P50549 1-477); conditions: protein: recombinant; tags: N-terminal GST; dsDNA, one strand shown
# Method in brief: as §1
# Sequence of CRX (O43186 whole entry): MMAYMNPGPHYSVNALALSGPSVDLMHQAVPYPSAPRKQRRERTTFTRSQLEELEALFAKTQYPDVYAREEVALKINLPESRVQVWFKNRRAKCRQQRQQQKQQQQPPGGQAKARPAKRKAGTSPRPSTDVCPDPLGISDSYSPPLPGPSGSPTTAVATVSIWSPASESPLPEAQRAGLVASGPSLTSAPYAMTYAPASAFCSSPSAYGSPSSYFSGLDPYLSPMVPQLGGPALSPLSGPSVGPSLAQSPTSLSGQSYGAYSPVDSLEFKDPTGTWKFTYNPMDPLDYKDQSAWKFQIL
# Sequence of ETV1 (P50549 whole entry): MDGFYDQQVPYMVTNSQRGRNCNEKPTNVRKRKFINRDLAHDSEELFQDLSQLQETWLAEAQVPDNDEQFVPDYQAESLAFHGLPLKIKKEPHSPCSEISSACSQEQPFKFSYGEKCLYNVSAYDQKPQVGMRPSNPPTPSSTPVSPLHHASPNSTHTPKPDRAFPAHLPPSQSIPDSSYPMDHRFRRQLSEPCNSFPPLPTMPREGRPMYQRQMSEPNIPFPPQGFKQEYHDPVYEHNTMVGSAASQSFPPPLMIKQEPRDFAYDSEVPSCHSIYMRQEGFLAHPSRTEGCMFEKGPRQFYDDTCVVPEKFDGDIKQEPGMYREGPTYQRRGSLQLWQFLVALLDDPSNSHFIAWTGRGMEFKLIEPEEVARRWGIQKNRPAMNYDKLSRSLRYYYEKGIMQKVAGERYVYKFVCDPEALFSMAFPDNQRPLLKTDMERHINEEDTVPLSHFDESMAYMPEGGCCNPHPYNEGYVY
# Sequence of HSF1 (Q00613 whole entry): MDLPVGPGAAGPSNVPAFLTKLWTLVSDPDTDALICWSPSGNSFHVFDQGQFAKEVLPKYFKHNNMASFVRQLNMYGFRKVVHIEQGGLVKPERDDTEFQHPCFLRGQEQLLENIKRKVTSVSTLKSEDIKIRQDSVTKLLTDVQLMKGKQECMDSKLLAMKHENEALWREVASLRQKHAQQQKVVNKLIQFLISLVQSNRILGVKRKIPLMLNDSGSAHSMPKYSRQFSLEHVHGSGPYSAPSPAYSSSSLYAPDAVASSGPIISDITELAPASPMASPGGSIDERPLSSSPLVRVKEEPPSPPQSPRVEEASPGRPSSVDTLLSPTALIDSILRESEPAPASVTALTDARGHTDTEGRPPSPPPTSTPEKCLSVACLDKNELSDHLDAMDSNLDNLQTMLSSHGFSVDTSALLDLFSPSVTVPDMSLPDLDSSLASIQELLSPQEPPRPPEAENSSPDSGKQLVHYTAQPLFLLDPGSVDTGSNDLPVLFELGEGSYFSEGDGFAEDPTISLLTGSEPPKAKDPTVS
# Sequence of ELF4 (Q99607 whole entry): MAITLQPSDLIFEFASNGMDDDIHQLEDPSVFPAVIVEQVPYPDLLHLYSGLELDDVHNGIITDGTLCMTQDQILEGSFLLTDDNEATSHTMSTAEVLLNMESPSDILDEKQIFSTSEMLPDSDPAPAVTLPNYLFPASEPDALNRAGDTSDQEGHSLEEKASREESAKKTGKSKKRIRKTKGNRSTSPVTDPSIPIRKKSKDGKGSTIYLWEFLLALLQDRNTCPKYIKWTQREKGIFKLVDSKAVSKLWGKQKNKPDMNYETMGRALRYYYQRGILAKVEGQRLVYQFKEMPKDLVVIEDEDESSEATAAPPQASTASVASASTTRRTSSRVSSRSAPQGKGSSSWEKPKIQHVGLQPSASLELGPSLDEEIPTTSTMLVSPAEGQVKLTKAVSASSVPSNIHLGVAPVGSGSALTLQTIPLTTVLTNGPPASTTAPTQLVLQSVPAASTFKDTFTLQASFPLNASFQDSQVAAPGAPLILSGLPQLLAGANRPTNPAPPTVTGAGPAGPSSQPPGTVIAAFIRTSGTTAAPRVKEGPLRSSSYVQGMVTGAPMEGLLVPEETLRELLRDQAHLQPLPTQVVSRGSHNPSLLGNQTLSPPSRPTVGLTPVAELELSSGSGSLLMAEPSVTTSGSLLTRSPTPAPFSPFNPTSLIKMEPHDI
# Sequence of SPIB (Q01892 whole entry): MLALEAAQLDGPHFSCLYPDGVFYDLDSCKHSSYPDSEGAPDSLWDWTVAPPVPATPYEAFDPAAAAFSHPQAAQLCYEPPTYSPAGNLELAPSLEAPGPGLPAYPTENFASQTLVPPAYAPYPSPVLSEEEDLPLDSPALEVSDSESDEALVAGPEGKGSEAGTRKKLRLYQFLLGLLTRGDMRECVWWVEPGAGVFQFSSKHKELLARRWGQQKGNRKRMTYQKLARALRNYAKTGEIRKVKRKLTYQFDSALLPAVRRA
# Sequence of ELF1 (P32519 whole entry): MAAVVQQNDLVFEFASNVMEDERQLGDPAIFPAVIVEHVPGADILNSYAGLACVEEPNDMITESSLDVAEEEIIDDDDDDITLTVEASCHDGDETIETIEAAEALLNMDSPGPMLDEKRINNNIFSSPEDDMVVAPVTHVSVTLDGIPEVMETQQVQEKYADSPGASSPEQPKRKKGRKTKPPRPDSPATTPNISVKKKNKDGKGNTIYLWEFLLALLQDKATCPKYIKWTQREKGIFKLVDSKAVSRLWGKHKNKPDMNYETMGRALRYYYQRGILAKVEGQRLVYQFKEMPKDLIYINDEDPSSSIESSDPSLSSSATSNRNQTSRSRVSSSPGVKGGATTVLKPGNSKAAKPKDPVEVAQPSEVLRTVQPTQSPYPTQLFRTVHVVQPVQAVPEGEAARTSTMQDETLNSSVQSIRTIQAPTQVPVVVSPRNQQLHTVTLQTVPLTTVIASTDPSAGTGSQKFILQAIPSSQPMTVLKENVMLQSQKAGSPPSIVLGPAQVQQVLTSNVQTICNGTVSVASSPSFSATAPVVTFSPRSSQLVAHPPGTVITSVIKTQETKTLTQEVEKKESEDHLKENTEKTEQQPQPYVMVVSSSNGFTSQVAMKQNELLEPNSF
# Sequence of ETV5 (P41161 whole entry): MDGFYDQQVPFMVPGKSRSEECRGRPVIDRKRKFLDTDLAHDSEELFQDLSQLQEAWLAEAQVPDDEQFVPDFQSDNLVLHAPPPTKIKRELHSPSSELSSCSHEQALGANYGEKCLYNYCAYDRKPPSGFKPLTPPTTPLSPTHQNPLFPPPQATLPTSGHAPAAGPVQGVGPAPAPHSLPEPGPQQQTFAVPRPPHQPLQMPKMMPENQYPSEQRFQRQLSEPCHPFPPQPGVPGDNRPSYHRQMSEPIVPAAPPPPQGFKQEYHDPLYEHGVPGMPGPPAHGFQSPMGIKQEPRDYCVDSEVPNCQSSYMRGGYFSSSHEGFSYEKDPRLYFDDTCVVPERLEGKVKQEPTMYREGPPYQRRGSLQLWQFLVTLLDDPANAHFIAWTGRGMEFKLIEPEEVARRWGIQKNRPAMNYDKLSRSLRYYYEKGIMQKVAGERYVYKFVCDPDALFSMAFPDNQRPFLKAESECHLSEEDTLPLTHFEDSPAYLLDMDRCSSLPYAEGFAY
sequence,measurement,setting,value
TAGCTC,binding signal,[1],"1.17 fold enrichment (6-mer frequency, TF over GST control)"
same,binding signal,[2],"1.13 fold enrichment (6-mer frequency, TF over GST control)"
same,binding signal,[3],"1.2 fold enrichment (6-mer frequency, TF over GST control)"
same,binding signal,[4],"1.11 fold enrichment (6-mer frequency, TF over GST control)"
same,binding signal,[5],"1.18 fold enrichment (6-mer frequency, TF over GST control)"
same,binding signal,[6],"1.25 fold enrichment (6-mer frequency, TF over GST control)"
same,binding signal,[7],"1.21 fold enrichment (6-mer frequency, TF over GST control)"
same,binding signal,[8],"1.05 fold enrichment (6-mer frequency, TF over GST control)"
same,binding signal,[9],"1.28 fold enrichment (6-mer frequency, TF over GST control)"
same,binding signal,[10],"1.19 fold enrichment (6-mer frequency, TF over GST control)"
same,binding signal,[11],"1.25 fold enrichment (6-mer frequency, TF over GST control)"
same,binding signal,[12],"1.24 fold enrichment (6-mer frequency, TF over GST control)"
same,binding signal,[13],"1.19 fold enrichment (6-mer frequency, TF over GST control)"
same,binding signal,[14],"1.22 fold enrichment (6-mer frequency, TF over GST control)"
same,binding signal,[15],"1.26 fold enrichment (6-mer frequency, TF over GST control)"
same,binding signal,[16],"1.37 fold enrichment (6-mer frequency, TF over GST control)"
same,binding signal,[17],"1.17 fold enrichment (6-mer frequency, TF over GST control)"
same,binding signal,[18],"1.46 fold enrichment (6-mer frequency, TF over GST control)"
same,binding signal,[19],"1.21 fold enrichment (6-mer frequency, TF over GST control)"
